Laboratory results from publication PMC4336329 (PLoS ONE, 2015).
In all, about 310,000 compounds went through this assay and about 14,000 (4.5%) showed an effect of 50% or more. The effect is printed as a negative number. The full list was thinned out, with strong results kept by preference.

What follows are compounds tested against human ether-à-go-go-related gene (hERG) potassium channel (human, UniProt Q12809) (assay: primary screen, population patch clamp on CHO cells stably expressing hERG; higher = less effect of the substance).
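Further: peak tail current of the secondary pulse compared with the same well before compound.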

Sequence of human ether-à-go-go-related gene (hERG) potassium channel (Q12809 whole entry, looked up): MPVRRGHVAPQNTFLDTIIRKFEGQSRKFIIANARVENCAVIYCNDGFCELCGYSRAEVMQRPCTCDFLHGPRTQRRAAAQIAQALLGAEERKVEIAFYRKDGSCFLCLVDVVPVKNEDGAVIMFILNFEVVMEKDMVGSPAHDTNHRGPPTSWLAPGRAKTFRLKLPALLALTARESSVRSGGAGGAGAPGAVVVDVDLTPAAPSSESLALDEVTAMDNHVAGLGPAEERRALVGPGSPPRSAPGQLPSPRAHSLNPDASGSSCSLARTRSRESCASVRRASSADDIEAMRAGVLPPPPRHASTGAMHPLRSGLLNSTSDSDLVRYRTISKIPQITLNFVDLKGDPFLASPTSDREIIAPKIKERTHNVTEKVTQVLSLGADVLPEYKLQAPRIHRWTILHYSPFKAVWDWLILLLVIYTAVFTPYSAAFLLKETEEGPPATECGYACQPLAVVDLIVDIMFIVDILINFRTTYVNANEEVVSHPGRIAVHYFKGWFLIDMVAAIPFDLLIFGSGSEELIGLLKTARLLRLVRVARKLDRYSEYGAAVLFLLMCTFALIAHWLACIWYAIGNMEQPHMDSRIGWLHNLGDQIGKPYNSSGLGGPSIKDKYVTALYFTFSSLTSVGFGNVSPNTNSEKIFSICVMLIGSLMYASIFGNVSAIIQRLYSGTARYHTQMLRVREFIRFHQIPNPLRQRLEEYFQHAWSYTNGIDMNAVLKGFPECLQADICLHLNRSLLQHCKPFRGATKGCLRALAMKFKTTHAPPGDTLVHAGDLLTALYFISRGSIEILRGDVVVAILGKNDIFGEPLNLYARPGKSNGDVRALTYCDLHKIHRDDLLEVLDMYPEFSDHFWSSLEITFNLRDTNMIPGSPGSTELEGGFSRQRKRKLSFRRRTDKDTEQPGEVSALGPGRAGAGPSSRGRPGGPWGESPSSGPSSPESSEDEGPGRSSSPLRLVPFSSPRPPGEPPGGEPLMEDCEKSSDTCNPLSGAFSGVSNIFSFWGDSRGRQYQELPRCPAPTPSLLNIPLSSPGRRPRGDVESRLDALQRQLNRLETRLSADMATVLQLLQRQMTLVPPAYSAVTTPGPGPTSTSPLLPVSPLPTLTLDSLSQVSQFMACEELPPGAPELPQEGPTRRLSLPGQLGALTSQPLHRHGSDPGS

Row | SMILES | hERG current change (%, negative = inhibition) at 10uM [%]
1 | COc1cc(C(C)=O)ccc1OC(=O)c1cc2cccc(OC)c2oc1=O | 2.53
2 | CN1CCN(c2ccccc2NC(=O)c2ccc(Br)o2)CC1 | -67.9
3 | CCCCCCn1c(O)c(C=NCCN2CCCCC2)c(=O)[nH]c1=O | -51.9
4 | Clc1nc(CN2CCOCC2)nc2sc3c(c12)CCC3 | 14.5
5 | COCCn1c(C)cc(C2=NNC(=Nc3ccc(OC)cc3)SC2)c1C | 1.3
6 | Cc1cc(-c2nn(-c3ccccc3F)cc2CN2CCCC(O)C2)c(C)s1 (stereo not drawn) | -9.16
7 | COc1ccc(-c2nc(NC(=O)C3CC(=O)N(Cc4ccco4)C3)sc2C)cc1 (stereo not drawn) | -34.3
8 | Cc1cc(C(=O)NNC(=O)c2ccccc2[N+](=O)[O-])c(C)o1 | 11.2
9 | COc1cc2cc(C(C)(C)O)oc(=O)c2cc1OC | 13
10 | COc1ccc(CNC(=O)CN2C(=O)CC(c3ccccc3)=Nc3ccccc32)cc1 | -8.66
11 | CCN(CC)S(=O)(=O)c1ccc2c(c1)nc(SCc1nc3ccsc3c(=O)[nH]1)n2CC | -30.8
12 | c1cnc(N2CCN(Cc3c[nH]c4ccccc34)CC2)nc1 | -36
13 | COc1ccc(Cn2c(=N)c(C(=O)NC3CCCCC3)cc3c(=O)n4ccccc4nc32)cc1 | -68.9
14 | O=C(CCCC(=O)N(CC(=O)NC1CCCC1)c1ccc(F)c(Cl)c1)Nc1ccccn1 | -9.24
15 | O=C(CNC(=O)c1ccc(OC(F)F)cc1)NCC1(N2CCOCC2)CCCCC1 | -68.5
16 | CC1CN(CC(=O)Nc2cccc(C(=O)Nc3cccc(C(F)(F)F)c3)c2)CC(C)O1 (stereo not drawn) | -54.3
17 | CCOC(=O)N1CCC(N2CCN(Cc3ccccc3)C(CCO)C2)CC1 (stereo not drawn) | -9.9
18 | COc1ccc(S(=O)(=O)Cc2ccc(C(=O)O)o2)cc1 | 21.8
19 | COC(=O)Nc1ccc(S(=O)(=O)NNC(=O)c2c(O)c3ccccc3n(C)c2=O)cc1 | 25.9

Row | SMILES | hERG current change (%, negative = inhibition) at 10uM [%]
20 | CN1CCN(c2ccc(Cl)cc2NC(=O)c2ccc(=O)n(C)n2)CC1 | -58.3
21 | Cc1cc(Cl)ccc1OCC(=O)NCCCn1ccnc1 | -29.8
22 | CC1CCc2sc(C(=O)NN)cc2C1 (stereo not drawn) | 21.1
23 | CC(=O)Nc1ccc(Sc2ccccc2C(=O)O)c(C(=O)O)c1 | 19.4
24 | COCC1CCCCN1Cc1cn[nH]c1-c1ccc2cc(OC)ccc2c1 (stereo not drawn) | -70.2
25 | Cc1ccc(Nc2nc(N)nc(CN3CCN(Cc4ccc5c(c4)OCO5)CC3)n2)cc1 | -73.3
26 | CN1CCN(c2ncc3c(n2)CC(c2ccccc2F)CC3=O)CC1 (stereo not drawn) | -4.43
27 | Cn1c(NNC(=O)c2cccc3ccccc23)cc(=O)n(C)c1=O | 6.73
28 | Cc1cc(C)cc(NC(=S)N(CCN(C)C)Cc2cccs2)c1 | -25.1
29 | Cc1cccc2sc(NC(=O)c3ccc(OCC4CCCO4)cc3)nc12 (stereo not drawn) | 9.85
30 | CCOc1ccc(CN2CCN(Cc3cc4c(cc3Cl)OCO4)CC2CCO)cc1 (stereo not drawn) | -73.3
31 | CC1CC(C)CN(CCOc2cccc(Cl)c2Cl)C1.O=C(O)C(=O)O (stereo not drawn) | -35.9
32 | COc1ccc(C[C@H]2CN3C(=NC[C@@H]3C)N2CCNC(=O)CCC2CCCCC2)cc1 | -69
33 | COc1ccc(-c2nsc3c(N4CCN(C(=O)c5ccco5)CC4)ncnc23)cc1 | 10.9
34 | c1ccc(Cc2nn3c(-c4ccncc4)nnc3s2)cc1 | -38.6
35 | CCCCNC(=O)CCn1nc(-c2ccc(Cl)cc2)ccc1=O | -23.4
36 | COc1ccccc1N1CCN(Cc2ccc(OC)c3ccccc23)CC1 | -5.46
37 | CCN(CC)CCOC(=O)c1ccc(NC(=O)CCNC(=O)Cn2ccc3ccccc3c2=O)cc1 | 11.8
38 | CC(=O)Nc1sc2c(c1CN1CCN(c3ccccn3)CC1)CCCC2 | -55.3

Row | SMILES | hERG current change (%, negative = inhibition) at 10uM [%]
39 | Cn1c(=O)c2c(nc(NCc3ccc4c(c3)OCO4)n2C)n(C)c1=O | -13.1
40 | COc1cc(CN2CCCC(CO)(Cc3cccc(Cl)c3)C2)cc2c1OCO2 (stereo not drawn) | -68.1
41 | O=C(NC1CC2CCCC(C1)N2C(=O)NCc1ccccc1)C1CC1 (stereo not drawn) | 4.22
42 | Cc1cc(C)n2c(SCC(=O)NC3CCCCC3C)nnc2n1 (stereo not drawn) | 29.5
43 | COc1ccc(S(=O)(=O)NCc2cccnc2)cc1NC(=O)c1ccccc1 | -3.99
44 | CC(C)c1ccc(NC(=S)N(C)CCc2ccccn2)cc1 | -8.91
45 | COc1ccc(-n2cnc3c(sc4nc(N5CCOCC5)c5c(c43)CCCC5)c2=O)cc1 | 21.3
46 | CCOC(=O)c1ccc(-c2ccc(CO)o2)cc1 | -6.44
47 | Cc1nc(Nc2cccc(O)c2)c2c3c(sc2n1)CCC3 | -1.85
48 | Cl.Clc1ccc(CNCCC2=CCCCC2)cc1 | -40
49 | CS(=O)(=O)N1N=C(c2cccs2)CC1c1ccccc1 (stereo not drawn) | -11.3
50 | C=CCn1c(SCC(=O)Nc2cc(C)on2)nc2sc3c(c2c1=O)CCCC3 | -4
51 | Cc1c(C(C)NC(=O)Nc2ccc(F)cc2F)cnn1C (stereo not drawn) | 15.2
52 | Clc1ccccc1N1CCN(Cc2c[nH]c3ccccc23)CC1 | -35.6
53 | COc1ccc(NC(=O)C(C)Sc2ccccc2)cc1 (stereo not drawn) | 1.14
54 | O=C(CN1CCCCCC1)Nc1ccc(Cl)cc1F | -2.05
55 | CC1CC(C(F)(F)F)n2ncc(C(=O)O)c2N1 (stereo not drawn) | 11.5
56 | C=C1c2ccc(C)cc2NC(=O)N1c1ccccc1 | -1.2
57 | CCN(CC)C(=O)Cn1cc(S(=O)(=O)CC(=O)NCc2ccccc2)c2ccccc21 | -11.6
